Laboratory results reported in PubChem BioAssay AID504862 (Sanford-Burnham Center for Chemical Genomics, 2011).
The other results are listed elsewhere or left out. Calls of active or inactive are those of the source.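 How the source made its calls: active means average inhibition reaching 50% or more with the compound at 20 µM; inactive means the rest.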

Test system: diaphorase (Clostridium kluyveri)
Assay: diaphorase inhibitors and chemical oxidizers, confirmation, counter-screen for P. falciparum G6PD inhibitor project, biochemical, fluorescence intensity, 10 µM NADPH (AID 504862);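 further: resorufin red fluorescence formed as diaphorase reduces resazurin using NADPH; 0% = DMSO with enzyme and 100% = DMSO without enzyme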
Conditions: diaphorase-coupled resazurin reduction, NADPH 10 uM, at 20 µM, stronger effect = higher value

Q: For `COc1cccc(C(=O)Nc2nnc(S(=O)(=O)N3CCOCC3)s2)c1`, which inhibition is on record?
A: 69.5% (active)

Q: For `O=C1/C(=C\c2ccc([N+](=O)[O-])cc2)CS(=O)(=O)C/C1=C/c1ccc([N+](=O)[O-])cc1`, which inhibition is on record?
A: -19.8% (inactive)

Q: `CCSc1nnc(NC(=O)c2ccc(C)cc2)s1` was tested. Which inhibition did it give?
A: 61.9% (active)

Q: `COc1ccc(CC(=O)NCC(=O)N/N=C/c2cc(Br)ccc2OC)cc1` was tested. Which inhibition did it give?
A: 87.8% (active)

Q: Which inhibition does the source give for `COc1ccc(CCn2c(NN=C3CCCC3)nc3c2c(=O)[nH]c(=O)n3C)cc1` here?
A: 7.63% (inactive)

Q: How did the inhibition turn out when `c1ccc(-c2cn3c(n2)CCc2ccc4cccnc4c2-3)cc1` was run?
A: 10.4% (inactive)

Q: How did the inhibition turn out when `Cc1ccc(NC(=O)Cn2sc3ccccc3c2=O)cc1` was run?
A: 0.47% (inactive)

Q: For `CC(C)(C)NC(=O)COc1ccc(CNc2ccc3[nH]c(=O)[nH]c3c2)cc1`, which inhibition is on record?
A: 27.4% (inactive)

Q: How did the inhibition turn out when `O=C(Nc1nnc(S(=O)(=O)N2CCOCC2)s1)c1cccc(Br)c1` was run?
A: 56.5% (active)

Q: For `COc1ccc2c(c1)c(=Cc1ccc(N(C)C)cc1)c1cc(-c3ccccc3)[n+](C)n12`, which inhibition is on record?
A: 17.5% (inactive)

Q: For `O=C(Nc1nnc(S(=O)(=O)N2CCCCCC2)s1)c1cccc(Br)c1`, which inhibition is on record?
A: 52.1% (active)

Q: `Cc1ccnc(-n2sc3ccccc3c2=O)n1` was tested. Which inhibition did it give?
A: -36% (inactive)

Q: Which inhibition does the source give for `COc1cccc(C(=O)Nc2nnc(S(=O)(=O)N3CCCCC3)s2)c1` here?
A: 72.7% (active)

Q: `CCN1CCCC1CNC(=O)c1ccc2c(c1)NC(=O)/C(=C\c1ccccc1F)S2` (stereo unspecified) was tested. Which inhibition did it give?
A: -2.12% (inactive)

Q: How did the inhibition turn out when `CCOc1ccccc1/C=N/NC(=O)CNC(=O)COc1ccccc1` was run?
A: 96.9% (active)

Q: For `O=c1[nH]c2ccccc2n2c(-c3ccccc3)nnc12`, which inhibition is on record?
A: 37.2% (inactive)
